Measurements reported in paper PMC7862700, “An all-to-all approach to the identification of sequence-specific readers for epigenetic DNA modifications on cytosine”.

How the values were obtained:
Assay in all cases: DAPPL (digital affinity profiling via proximity ligation, sequencing); 10 mM Tris-HCl pH 7.5, 50 mM NaCl, 1 mM DTT, 4% glycerol, room temperature, 30 min; GST-TFs on glutathione beads, 16-mer random dsDNA library, 0.1% formaldehyde crosslink after washing; high values mean tight binding
FLI1 = molecular target: T1, FLI1 (Homo sapiens, UniProt Q01543 1-452); conditions: protein: recombinant; tags: N-terminal GST; dsDNA, one strand shown
T1 sequence: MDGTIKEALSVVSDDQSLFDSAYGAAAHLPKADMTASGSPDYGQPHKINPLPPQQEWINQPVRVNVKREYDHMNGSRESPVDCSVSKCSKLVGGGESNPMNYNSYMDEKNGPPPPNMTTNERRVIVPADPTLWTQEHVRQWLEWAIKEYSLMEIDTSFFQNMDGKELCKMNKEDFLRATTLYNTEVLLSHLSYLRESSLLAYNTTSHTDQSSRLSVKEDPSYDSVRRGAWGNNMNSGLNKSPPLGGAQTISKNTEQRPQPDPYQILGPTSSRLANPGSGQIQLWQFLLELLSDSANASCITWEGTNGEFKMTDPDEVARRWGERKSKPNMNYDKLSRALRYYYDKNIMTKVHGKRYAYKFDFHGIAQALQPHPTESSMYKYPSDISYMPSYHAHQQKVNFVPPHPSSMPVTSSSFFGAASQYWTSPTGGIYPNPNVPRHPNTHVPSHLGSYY
Outline: (§1)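 Human transcription factors carrying a GST fusion were produced in yeast, bound to glutathione beads, tagged with DNA barcodes and pooled together with a tag-only sample. Each pool was held with 200 nmole of a random double-stranded 16-mer DNA library in Tris/NaCl/DTT/glycerol buffer for 30 min at room temperature, then washed, crosslinked in 0.1% formaldehyde, proximity-ligated with BsaI/T4 ligase (1 h, 37 °C), PCR-amplified and sequenced on an Illumina NextSeq500. Binding signal is the read frequency of each hexamer for a given factor divided by its frequency in the tag-only sample.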

ELK1 = molecular target: T2, ELK1 (Homo sapiens, UniProt P19419 1-428); conditions: protein: recombinant; tags: N-terminal GST; dsDNA, one strand shown
T2 sequence: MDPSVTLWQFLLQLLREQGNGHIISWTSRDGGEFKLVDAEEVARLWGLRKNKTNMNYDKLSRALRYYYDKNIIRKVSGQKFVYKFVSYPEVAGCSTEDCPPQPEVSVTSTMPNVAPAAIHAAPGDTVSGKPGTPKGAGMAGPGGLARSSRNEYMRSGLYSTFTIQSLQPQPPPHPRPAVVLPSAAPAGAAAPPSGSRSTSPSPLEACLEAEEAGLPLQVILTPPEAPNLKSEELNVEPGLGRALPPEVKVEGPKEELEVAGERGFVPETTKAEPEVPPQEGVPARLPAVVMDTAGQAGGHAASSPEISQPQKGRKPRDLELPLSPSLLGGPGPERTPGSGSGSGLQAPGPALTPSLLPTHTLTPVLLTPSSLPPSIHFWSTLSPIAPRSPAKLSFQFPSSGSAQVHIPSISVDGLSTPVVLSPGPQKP
Outline: as §1

GABPA = molecular target: T3, GABPA (Homo sapiens, UniProt Q06546 1-454); conditions: protein: recombinant; tags: N-terminal GST; dsDNA, one strand shown
T3 sequence: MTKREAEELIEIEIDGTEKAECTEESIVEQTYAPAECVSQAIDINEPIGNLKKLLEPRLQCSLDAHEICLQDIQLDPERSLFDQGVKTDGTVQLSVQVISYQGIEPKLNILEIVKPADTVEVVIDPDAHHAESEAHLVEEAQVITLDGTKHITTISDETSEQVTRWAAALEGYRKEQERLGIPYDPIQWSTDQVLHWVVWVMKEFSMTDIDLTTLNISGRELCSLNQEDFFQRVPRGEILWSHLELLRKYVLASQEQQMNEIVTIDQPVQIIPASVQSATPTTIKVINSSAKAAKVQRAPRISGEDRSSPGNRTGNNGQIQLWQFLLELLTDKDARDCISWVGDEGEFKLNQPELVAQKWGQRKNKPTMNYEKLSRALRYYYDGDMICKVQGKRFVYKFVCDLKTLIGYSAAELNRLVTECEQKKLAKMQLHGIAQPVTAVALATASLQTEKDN
Outline: as §1

ERG = molecular target: T4, ERG (Homo sapiens, UniProt P11308 1-479); conditions: protein: recombinant; tags: N-terminal GST; dsDNA, one strand shown
T4 sequence: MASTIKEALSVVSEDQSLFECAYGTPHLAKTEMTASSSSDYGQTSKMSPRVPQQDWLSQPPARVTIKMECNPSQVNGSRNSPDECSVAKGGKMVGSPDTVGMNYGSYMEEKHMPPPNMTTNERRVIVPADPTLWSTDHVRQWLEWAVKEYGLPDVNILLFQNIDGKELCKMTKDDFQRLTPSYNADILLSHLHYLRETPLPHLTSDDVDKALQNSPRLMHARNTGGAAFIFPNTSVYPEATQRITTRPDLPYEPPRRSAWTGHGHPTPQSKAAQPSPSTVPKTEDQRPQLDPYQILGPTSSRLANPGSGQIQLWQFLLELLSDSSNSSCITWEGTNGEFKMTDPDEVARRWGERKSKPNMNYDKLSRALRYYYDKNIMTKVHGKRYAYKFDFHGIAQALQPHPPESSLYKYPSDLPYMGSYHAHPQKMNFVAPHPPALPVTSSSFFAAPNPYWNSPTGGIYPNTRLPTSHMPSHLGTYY
Outline: as §1

ELF1 = ELF1 (Homo sapiens, UniProt P32519 1-619); conditions: protein: recombinant; tags: N-terminal GST; dsDNA, one strand shown
Outline: as §1

EHF = molecular target: T5, EHF (Homo sapiens, UniProt Q9NZC4 1-300); conditions: protein: recombinant; tags: N-terminal GST; dsDNA, one strand shown
T5 sequence: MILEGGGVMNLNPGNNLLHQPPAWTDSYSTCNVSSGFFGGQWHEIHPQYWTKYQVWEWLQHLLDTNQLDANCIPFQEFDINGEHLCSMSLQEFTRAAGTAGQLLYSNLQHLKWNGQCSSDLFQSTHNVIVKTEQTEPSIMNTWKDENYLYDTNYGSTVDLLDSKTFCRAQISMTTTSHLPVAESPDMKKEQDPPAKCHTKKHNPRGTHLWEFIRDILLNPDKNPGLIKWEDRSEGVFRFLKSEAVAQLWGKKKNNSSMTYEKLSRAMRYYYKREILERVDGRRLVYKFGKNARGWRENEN
Outline: as §1

SPI1 = SPI1 (Homo sapiens, UniProt P17947 1-270); conditions: protein: recombinant; tags: N-terminal GST; dsDNA, one strand shown
Outline: as §1

SPIB = SPIB (Homo sapiens, UniProt Q01892 1-262); conditions: protein: recombinant; tags: N-terminal GST; dsDNA, one strand shown
Outline: as §1

ELK3 = molecular target: T6, ELK3 (Homo sapiens, UniProt P41970 1-407); conditions: protein: recombinant; tags: N-terminal GST; dsDNA, one strand shown
T6 sequence: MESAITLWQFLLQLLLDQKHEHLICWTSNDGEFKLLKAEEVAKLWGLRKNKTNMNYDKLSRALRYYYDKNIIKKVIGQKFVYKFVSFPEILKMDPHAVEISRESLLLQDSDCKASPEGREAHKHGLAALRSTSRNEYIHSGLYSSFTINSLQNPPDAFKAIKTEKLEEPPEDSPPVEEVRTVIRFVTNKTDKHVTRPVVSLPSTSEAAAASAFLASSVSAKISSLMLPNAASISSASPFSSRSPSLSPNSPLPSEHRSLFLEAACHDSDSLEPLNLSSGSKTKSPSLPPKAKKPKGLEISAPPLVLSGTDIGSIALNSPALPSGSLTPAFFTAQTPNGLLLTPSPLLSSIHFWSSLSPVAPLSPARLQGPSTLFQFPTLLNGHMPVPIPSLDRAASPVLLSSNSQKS
Outline: as §1

FEV = molecular target: T7, FEV (Homo sapiens, UniProt Q99581 1-238); conditions: protein: recombinant; tags: N-terminal GST; dsDNA, one strand shown
T7 sequence: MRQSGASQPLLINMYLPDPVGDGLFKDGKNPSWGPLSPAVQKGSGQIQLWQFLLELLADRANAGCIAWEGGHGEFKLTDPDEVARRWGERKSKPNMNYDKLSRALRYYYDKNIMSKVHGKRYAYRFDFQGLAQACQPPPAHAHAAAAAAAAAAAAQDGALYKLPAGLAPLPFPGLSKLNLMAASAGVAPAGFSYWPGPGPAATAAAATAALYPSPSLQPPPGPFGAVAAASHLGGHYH
Outline: as §1

ETV5 = ETV5 (Homo sapiens, UniProt P41161 1-510); conditions: protein: recombinant; tags: N-terminal GST; dsDNA, one strand shown
Outline: as §1

HSF1 = HSF1 (Homo sapiens, UniProt Q00613 1-529); conditions: protein: recombinant; tags: N-terminal GST; chain copies: 3; dsDNA, one strand shown
Outline: as §1

SPIC = molecular target: T8, SPIC (Homo sapiens, UniProt Q8N5J4 1-248); conditions: protein: recombinant; tags: N-terminal GST; dsDNA, one strand shown
T8 sequence: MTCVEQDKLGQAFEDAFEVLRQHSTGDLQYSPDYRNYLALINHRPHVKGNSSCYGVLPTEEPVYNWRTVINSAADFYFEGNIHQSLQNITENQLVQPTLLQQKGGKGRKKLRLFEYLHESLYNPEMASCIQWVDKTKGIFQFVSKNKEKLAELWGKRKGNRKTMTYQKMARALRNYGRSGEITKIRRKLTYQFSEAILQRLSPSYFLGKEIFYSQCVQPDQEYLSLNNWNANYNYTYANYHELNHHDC
Outline: as §1

ELF4 = ELF4 (Homo sapiens, UniProt Q99607 1-663); conditions: protein: recombinant; tags: N-terminal GST; dsDNA, one strand shown
Outline: as §1

ELK4 = molecular target: T9, ELK4 (Homo sapiens, UniProt P28324-2 1-405); conditions: protein: recombinant; tags: N-terminal GST; dsDNA, one strand shown
T9 sequence: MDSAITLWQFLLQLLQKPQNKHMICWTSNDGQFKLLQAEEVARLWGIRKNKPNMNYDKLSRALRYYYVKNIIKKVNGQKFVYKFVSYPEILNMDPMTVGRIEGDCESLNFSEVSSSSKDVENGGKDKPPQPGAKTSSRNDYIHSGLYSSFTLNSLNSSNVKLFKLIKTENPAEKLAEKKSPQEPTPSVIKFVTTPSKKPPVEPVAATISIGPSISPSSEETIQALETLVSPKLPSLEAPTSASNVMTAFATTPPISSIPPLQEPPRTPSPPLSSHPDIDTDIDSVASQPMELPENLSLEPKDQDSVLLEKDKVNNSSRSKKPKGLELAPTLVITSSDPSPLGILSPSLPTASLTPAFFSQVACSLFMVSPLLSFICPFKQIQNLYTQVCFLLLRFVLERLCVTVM
Outline: as §1

ETV2 = molecular target: T10, ETV2 (Homo sapiens, UniProt O00321 1-342); conditions: protein: recombinant; tags: N-terminal GST; dsDNA, one strand shown
T10 sequence: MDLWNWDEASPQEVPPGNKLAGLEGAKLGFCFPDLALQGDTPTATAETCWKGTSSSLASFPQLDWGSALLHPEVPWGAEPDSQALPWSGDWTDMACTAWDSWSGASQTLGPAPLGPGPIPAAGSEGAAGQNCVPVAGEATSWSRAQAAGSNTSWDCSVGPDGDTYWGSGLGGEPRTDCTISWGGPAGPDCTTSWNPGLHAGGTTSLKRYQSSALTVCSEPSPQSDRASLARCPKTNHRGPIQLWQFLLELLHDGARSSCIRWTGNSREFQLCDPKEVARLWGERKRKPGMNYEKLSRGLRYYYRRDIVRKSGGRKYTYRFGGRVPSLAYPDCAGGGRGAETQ
Outline: as §1

CRX = CRX (Homo sapiens, UniProt O43186 1-299); conditions: protein: recombinant; tags: N-terminal GST; dsDNA, one strand shown
Outline: as §1

ETV1 = ETV1 (Homo sapiens, UniProt P50549 1-477); conditions: protein: recombinant; tags: N-terminal GST; dsDNA, one strand shown
Outline: as §1

CRX, sequence (O43186 whole entry): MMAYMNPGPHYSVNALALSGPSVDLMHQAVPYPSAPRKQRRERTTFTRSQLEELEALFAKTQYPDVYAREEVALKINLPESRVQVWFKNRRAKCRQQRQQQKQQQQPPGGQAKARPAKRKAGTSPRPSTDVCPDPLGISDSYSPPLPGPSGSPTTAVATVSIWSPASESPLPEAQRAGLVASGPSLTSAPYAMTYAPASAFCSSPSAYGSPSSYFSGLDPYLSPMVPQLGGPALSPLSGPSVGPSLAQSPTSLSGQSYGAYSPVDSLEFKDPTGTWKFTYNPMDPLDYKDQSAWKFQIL
ELF4, sequence (Q99607 whole entry): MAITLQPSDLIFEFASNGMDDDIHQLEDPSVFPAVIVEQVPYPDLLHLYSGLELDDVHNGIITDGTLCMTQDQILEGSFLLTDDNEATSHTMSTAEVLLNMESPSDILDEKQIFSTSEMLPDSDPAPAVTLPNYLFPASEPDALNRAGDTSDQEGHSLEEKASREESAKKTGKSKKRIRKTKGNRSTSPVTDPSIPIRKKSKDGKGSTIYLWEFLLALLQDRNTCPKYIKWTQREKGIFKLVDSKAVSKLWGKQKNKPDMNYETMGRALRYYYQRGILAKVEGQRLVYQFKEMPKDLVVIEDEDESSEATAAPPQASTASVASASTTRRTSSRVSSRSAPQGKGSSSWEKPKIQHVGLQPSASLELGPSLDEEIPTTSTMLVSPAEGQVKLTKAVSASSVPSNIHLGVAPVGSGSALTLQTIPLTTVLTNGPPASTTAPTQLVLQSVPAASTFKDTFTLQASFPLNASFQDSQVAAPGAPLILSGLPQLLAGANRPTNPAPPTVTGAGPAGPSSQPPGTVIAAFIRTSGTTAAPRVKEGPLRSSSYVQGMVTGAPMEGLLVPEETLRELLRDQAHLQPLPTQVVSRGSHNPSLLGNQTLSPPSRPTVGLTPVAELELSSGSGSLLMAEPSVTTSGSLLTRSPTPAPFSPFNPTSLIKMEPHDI
ETV1, sequence (P50549 whole entry): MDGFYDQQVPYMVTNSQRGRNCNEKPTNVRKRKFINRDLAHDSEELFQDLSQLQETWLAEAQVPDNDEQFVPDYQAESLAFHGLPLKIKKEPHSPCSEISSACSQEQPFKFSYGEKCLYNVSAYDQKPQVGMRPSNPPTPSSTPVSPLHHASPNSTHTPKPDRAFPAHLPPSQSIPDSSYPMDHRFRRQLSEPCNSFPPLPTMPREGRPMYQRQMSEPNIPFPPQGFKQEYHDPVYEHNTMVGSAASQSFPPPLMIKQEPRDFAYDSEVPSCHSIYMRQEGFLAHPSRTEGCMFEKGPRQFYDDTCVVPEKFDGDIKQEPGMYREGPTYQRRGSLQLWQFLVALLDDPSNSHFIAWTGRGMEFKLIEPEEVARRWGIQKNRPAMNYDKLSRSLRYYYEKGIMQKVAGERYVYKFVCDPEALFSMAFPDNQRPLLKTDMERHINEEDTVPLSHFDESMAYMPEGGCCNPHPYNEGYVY
ETV5, sequence (P41161 whole entry): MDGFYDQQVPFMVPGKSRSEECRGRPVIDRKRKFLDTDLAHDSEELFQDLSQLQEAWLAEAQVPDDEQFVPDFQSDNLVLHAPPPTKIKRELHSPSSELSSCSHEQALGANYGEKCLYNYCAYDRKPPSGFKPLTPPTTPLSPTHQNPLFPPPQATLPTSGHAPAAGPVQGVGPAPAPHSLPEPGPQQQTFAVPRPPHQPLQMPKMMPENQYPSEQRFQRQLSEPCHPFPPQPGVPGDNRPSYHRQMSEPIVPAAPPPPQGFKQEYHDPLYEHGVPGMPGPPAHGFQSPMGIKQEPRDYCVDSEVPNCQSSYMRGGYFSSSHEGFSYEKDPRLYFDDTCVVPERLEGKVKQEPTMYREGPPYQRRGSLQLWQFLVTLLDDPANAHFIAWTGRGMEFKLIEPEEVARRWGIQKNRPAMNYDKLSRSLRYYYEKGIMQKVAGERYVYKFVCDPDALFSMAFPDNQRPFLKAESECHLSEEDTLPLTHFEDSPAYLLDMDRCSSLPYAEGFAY
HSF1, sequence (Q00613 whole entry): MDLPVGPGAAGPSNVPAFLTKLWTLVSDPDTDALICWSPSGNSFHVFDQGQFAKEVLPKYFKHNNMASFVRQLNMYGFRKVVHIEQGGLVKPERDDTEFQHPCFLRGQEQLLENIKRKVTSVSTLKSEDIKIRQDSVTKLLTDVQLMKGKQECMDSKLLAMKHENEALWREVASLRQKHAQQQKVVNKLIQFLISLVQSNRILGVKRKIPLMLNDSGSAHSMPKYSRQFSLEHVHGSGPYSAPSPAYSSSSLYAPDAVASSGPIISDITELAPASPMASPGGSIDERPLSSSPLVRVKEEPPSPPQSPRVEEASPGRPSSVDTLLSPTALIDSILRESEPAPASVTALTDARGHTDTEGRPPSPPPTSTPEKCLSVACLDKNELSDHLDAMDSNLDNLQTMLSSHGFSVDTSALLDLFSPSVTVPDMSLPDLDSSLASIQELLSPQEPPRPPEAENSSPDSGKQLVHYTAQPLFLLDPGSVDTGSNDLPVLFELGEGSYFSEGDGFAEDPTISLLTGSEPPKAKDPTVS
SPIB, sequence (Q01892 whole entry): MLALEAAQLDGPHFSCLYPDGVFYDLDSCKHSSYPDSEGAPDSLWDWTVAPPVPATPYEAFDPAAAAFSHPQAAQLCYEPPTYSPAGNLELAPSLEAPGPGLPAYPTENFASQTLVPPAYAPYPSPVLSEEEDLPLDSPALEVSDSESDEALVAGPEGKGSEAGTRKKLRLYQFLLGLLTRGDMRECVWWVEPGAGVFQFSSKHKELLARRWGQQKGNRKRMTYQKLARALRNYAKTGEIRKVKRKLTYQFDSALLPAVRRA
ELF1, sequence (P32519 whole entry): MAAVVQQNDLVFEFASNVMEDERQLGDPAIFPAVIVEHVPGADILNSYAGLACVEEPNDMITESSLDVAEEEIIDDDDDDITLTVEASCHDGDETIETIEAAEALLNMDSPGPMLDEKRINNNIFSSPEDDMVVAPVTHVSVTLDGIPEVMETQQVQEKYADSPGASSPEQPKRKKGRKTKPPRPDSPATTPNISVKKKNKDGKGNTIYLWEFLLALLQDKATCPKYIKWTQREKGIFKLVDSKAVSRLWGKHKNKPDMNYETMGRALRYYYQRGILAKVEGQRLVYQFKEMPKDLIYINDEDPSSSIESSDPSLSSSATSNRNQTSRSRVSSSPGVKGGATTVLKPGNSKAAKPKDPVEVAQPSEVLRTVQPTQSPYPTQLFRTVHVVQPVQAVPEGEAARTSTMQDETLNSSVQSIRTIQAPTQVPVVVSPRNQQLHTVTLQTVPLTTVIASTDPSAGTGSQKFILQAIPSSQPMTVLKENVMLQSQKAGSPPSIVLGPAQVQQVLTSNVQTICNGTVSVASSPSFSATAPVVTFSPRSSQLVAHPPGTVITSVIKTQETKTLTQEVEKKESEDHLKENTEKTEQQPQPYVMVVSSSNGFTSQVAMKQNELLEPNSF

TGATTT
binding signal (FLI1): 1.29 fold enrichment (6-mer frequency, TF over GST control) | binding signal (ELK1): 1.2 fold enrichment (6-mer frequency, TF over GST control) | binding signal (GABPA): 1.33 fold enrichment (6-mer frequency, TF over GST control) | binding signal (ERG): 1.35 fold enrichment (6-mer frequency, TF over GST control) | binding signal (ELF1): 1.23 fold enrichment (6-mer frequency, TF over GST control) | binding signal (EHF): 1.18 fold enrichment (6-mer frequency, TF over GST control) | binding signal (SPI1): 1.21 fold enrichment (6-mer frequency, TF over GST control) | binding signal (SPIB): 1.23 fold enrichment (6-mer frequency, TF over GST control) | binding signal (ELK3): 1.11 fold enrichment (6-mer frequency, TF over GST control) | binding signal (FEV): 1.26 fold enrichment (6-mer frequency, TF over GST control) | binding signal (ETV5): 1.27 fold enrichment (6-mer frequency, TF over GST control) | binding signal (HSF1): 1.27 fold enrichment (6-mer frequency, TF over GST control) | binding signal (SPIC): 1.39 fold enrichment (6-mer frequency, TF over GST control) | binding signal (ELF4): 1.23 fold enrichment (6-mer frequency, TF over GST control) | binding signal (ELK4): 1.2 fold enrichment (6-mer frequency, TF over GST control) | binding signal (ETV2): 1.29 fold enrichment (6-mer frequency, TF over GST control) | binding signal (CRX): 1.35 fold enrichment (6-mer frequency, TF over GST control) | binding signal (ETV1): 1.31 fold enrichment (6-mer frequency, TF over GST control)
